Screens (PubChem)
ATG4B inh = ATG4B protease inhibitors, primary screen, biochemical, fluorescence, uHTS; Cysteine protease ATG4B (Homo sapiens), Q9Y4P1; ATG4B cleavage of LC3-PLA2, NBD-HPC fluorescence, 1 h; inhibition, % at 8.33 µM; 340,000 tested, 0.51% active; in the data active means inhibition above about 40%
Target sequence (Q9Y4P1 whole entry, looked up): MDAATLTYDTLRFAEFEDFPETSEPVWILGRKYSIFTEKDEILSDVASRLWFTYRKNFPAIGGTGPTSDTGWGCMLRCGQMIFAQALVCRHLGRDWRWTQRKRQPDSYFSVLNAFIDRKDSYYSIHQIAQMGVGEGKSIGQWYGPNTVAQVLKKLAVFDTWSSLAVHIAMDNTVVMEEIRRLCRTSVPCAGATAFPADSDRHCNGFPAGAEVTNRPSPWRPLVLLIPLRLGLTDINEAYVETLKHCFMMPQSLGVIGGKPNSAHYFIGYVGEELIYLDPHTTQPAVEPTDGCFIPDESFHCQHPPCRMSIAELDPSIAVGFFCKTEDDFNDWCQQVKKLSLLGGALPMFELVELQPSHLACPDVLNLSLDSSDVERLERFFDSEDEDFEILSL
PP5 inh = PP5 phosphatase inhibitors, primary screen, biochemical, fluorescence; purified PP5c, OMFP substrate fluorescence; inhibition, % at 6.7 µM; 320,000 tested, 0.18% active;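 active means inhibition above the campaign's mean inhibition across all tested compounds plus 3 SD, cut at about 9.5% in these data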;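 further: 0% = DMSO only and 100% = 100 µM cantharidin control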
PP1 counter = PP1-alpha phosphatase inhibitors, primary screen, counter-screen for PP5 inhibitor project, biochemical, fluorescence, OMFP substrate, single point. Serine/threonine-protein phosphatase PP1-alpha catalytic subunit (Homo sapiens), P62136. purified PP1alpha. inhibition, % at 6.7 µM. 320,000 tested, 0.9% active. AID 2235, 2010;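 active means inhibition above the mean inhibition of all tested compounds plus 3 SD, computed separately for each screening campaign, cut at about 15% in these data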
Cardio protect = cardioprotection against H2O2-induced cell death, primary screen, uHTS, H9c2 cells, ATPLite luminescence; H9c2 cardiomyocytes, H2O2 injury protection, 2 h; protection from H2O2 cell death, % at 20 µM; 360,000 tested, 0.63% active;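 active means compounds giving at least 50% protection of heart cells from peroxide-induced death in the single-dose screen, raw or plate-pattern-corrected value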;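 further: 0% = DMSO wells with peroxide and 100% = DMSO wells without peroxide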
Numbers without * were called inactive; . = not tested or not shown. Shown are actives, neighbours in structure and some others; about 1.9% of the full set was active somewhere.

SMILES | ATG4B inh | PP5 inh | PP1 counter | Cardio protect
C[C@@H]1COC(=O)[C@@H](CC(=O)OC(C)(C)C)C/C=C\C[C@@H](CC(=O)N[C@H](CO)Cc2ccccc2)C(=O)N1 | -12 | . | . | 14
Cc1ccc(C)c(N2CCN(S(=O)(=O)c3ccc4c(c3)CCN4C(=O)CCC(=O)O)CC2)c1 | 3 | 1 | -4 | -3
COc1cc(-c2cc(C(=O)N3CCN(c4ccccn4)CC3)c3ccccc3n2)cc(OC)c1OC | -15 | 3 | -1 | 65*
CS(=O)(=O)n1nc(-c2ccc(Cl)cc2)nc1N | -7 | -4 | -6 | 11
CCOC(=O)C1CCN(Cc2cccc(OCc3ccccc3)c2)CC1 | 8 | 2 | 3 | -1
COc1cc(/C=C2\C(=N)N3N=C(C)SC3=NC2=O)cc(OC)c1OCCOc1ccccc1C | 12 | 2 | 3 | -1
O=C(CNC(=O)c1[nH]cnc1C(=O)NC(c1ccccc1)c1ccccc1)OCc1ccccc1 | -7 | 2 | 4 | 58*
O=C(COc1ccc([N+](=O)[O-])cc1Cl)N(C1CCCCC1)C1CCS(=O)(=O)C1 (centres undefined) | -11 | . | . | 5
COc1cc(-c2cc(NC=O)c3ncc(-c4ccc(C(C)=O)cc4)n3c2)ccc1O | . | . | . | 83*
Cc1[nH]n(-c2nc(-c3ccc(Cl)cc3)cs2)c(=O)c1N=Nc1ccc(O)cc1 | -3 | 2 | 1 | 80*
CCOC(=O)NC1=NCC(C)S1 (centres undefined) | -6 | -1 | 0 | -1
Cc1ccc(/C=N/NC(=O)CSc2nc3ccccc3s2)o1 | 4 | 0 | 3 | -4
O=C(Nc1ccc(Nc2ccncc2)cc1)c1ccc([N+](=O)[O-])cc1 | -2 | 1 | 0 | -18
COc1ccc(C(CNC(=O)Nc2cccc(C)c2)N2CCN(C)CC2)cc1 (centres undefined) | 0 | 0 | 3 | 14
Cc1ccc(S(=O)(=O)N2CCN(C(=O)CCc3nc4ccccc4c(=O)[nH]3)CC2)c(C)c1 | -11 | 1 | -1 | 72*
COc1ccccc1NC(=O)c1cc(-c2cc(OC)c(OC)c(OC)c2)nc2ccccc12 | -26 | 3 | 0 | 66*
CCc1cccc(C)c1Nc1nc2ccccc2n2cnnc12 | 2 | 0 | 1 | -3
O=C(CSc1nc2ccccc2o1)NCc1n[nH]c(=O)c2ccccc12 | -6 | -2 | -2 | 57*
O=C(/C=C/c1ccc(OC(F)F)cc1)OCC(=O)N1CCC(c2ccccc2)=N1 | 0 | 6 | 1 | -6
O=C(CN1C(=O)C2CC=CCC2C1=O)Nc1nc(-c2ccc(F)c(F)c2)cs1 (centres undefined) | -13 | . | . | 82*
CCOC(=O)C(Cc1ccc(NC(=O)/C(=C/c2ccc(OC(C)=O)cc2)NC(C)=O)cc1)N1C(=O)c2ccccc2C1=O (centres undefined) | -12 | 2 | -4 | 59*
Cc1c(C)c2cccnc2c2ncccc12 | 7 | 5 | 16* | 35
Cc1ccc(-c2cc(C(=O)NCCc3ccccn3)c3ccccc3n2)c(C)c1 | -4 | 2 | 3 | 0
CC1CC/C(=C\c2ccc3c(c2)OCO3)C(=O)/C1=C/c1ccc2c(c1)OCO2 (centres undefined) | 8 | 1 | 17* | 9
COc1ccc(C2CC(c3ccccc3)=NN2C(=O)CN2N=NC3C(=O)N(c4cccc(F)c4)C(=O)C32)cc1 (centres undefined) | 4 | 2 | 17* | 2
SMILES | ATG4B inh | PP5 inh | PP1 counter | Cardio protect
Nc1c(C(=O)NCC2CCCO2)c2nc3ccccc3nc2n1-c1ccccc1 (centres undefined) | -13 | 2 | -1 | 55*
CN(CC(=O)Nc1cccc(F)c1)C(=O)CCCc1nc2ccccc2c(=O)[nH]1 | -8 | -2 | -7 | 60*
Cc1sc2ncnc(N3CCC(C(=O)Nc4sc5c(c4C(N)=O)CCC(C)C5)CC3)c2c1C (centres undefined) | -5 | 2 | -3 | -7
CCC(=C(c1ccccc1)c1ccc(OCCN(C)C)cc1)c1ccccc1 | . | . | . | 16
COc1cccc2c1Oc1cc([N+](=O)[O-])cc(N(C)C(C)=O)c1C=C2 | 6 | 1 | 0 | 9
NC(=O)c1c(NC(=O)Cn2nc(C(=O)O)c3ccccc3c2=O)sc2c1CCCC2 | 11 | -1 | -2 | 6
COc1cc2c(cc1OC)CN(CC(=O)Nc1ccccc1SC)CC2 | -1 | 1 | -9 | -5
C=CCn1cnc2c(c1=O)c1nc3ccccc3nc1n2/N=C/c1cc(OC)c(OC)c(OC)c1 | -12 | -1 | -3 | 65*
COc1ccc(CN2C=C3C(=O)C(C)(OC(=O)C4CCCC4)C(=O)C=C3C=C2c2ccsc2)cc1 (centres undefined) | -12 | 7 | 14 | -1
COCCN(CCOC)S(=O)(=O)c1ccc(C(=O)Nc2nnc(C)o2)cc1 | 4 | 0 | 2 | 4
Cc1cc(C)n(CCC(=O)N/N=C/c2ccccc2O)n1 | -7 | -1 | -2 | 54*
CNC(=S)N1CCN(c2c(F)cc3c(=O)c(C(=O)O)cn(C4CC4)c3c2OC)CC1C (centres undefined) | -13 | 5 | 16* | -2
O=C(C[C@@H]1C/C=C/CC[C@@H](Cc2ccc(F)cc2)C(=O)O[C@@H](c2ccccc2)CNC1=O)NCCO | -16 | . | . | 59*
COc1ccc2nc(Nc3nc(CSc4nc5ccccc5[nH]4)cc(=O)[nH]3)nc(C)c2c1 | -4 | 1 | 6 | 70*
Cc1ccc(-c2csc3ncnc(SCc4ccc(C(=O)O)cc4)c23)cc1 | 25 | 3 | 16* | 16
O=c1[nH]cc(S(=O)(=O)N2CCN(c3cccc(C(F)(F)F)c3)CC2)c(=O)[nH]1 | -6 | -2 | 16* | 0
COc1cccc(/C=N/NC(=O)CSc2nnc(C)n2-c2ccccc2)c1O | -11 | 2 | 1 | 80*
COc1ccc(S(=O)(=O)N(Cc2ccccc2)Cc2nc3ccccc3c(=O)[nH]2)cc1 | -17 | 4 | 6 | 13
Cc1nc(-c2ccc(O)c(O)c2)cs1 | -7 | 8 | -5 | 61*
CS(=O)(=O)N(CC(=O)N1CCCCCC1)c1cc(Cl)ccc1Cl | 0 | 0 | -4 | 5
Cc1cc(NC(=O)C2CCCCC2)nc2c1c(=O)oc1ccccc12 | 24 | 3 | 0 | 101*
COc1ccc(/C=N/NC(=O)c2cccnc2)cc1CN1CCc2ccccc2C1 | -2 | 1 | 2 | 69*
Cc1c(NC(=O)CSc2nncn2-c2ccccc2)c(=O)n(-c2ccccc2)n1C | 4 | 1 | -4 | 5
CC(C)c1ccc2c(c1)C1(NN=C(c3ccccc3)S1)C(=O)N2 (centres undefined) | -4 | 3 | 16* | 45
CN(c1ccccc1)c1ncccn1 | -6 | 2 | -1 | -3
O=C(Nn1cnnc1)c1ccc(Cl)cc1 | 1 | 9.6* | 0 | 4
COc1ccc2cc(CCNC(=O)c3ccc(S(=O)(=O)N4CCOCC4)cc3)c(=O)[nH]c2c1 | -14 | 5 | -4 | 1
COC(=O)c1cc(OC)c(OC)cc1NC(=O)c1ccc(OC)c(OC)c1 | -12 | 5 | 4 | 52*
COc1cc(/C=N/NC(=O)c2sc(N)c(C#N)c2C)ccc1O | -12 | 3 | 1 | 54*
